Most compounds without a hit are left out; they make up all but 19% or so of the library.
Chronic BCR inh = qHTS Assay to Find Inhibitors of Chronic Active B-Cell Receptor Signaling | Potency, µM (doses to about 46.1 µM), for the others: at the top dose activity change, negative = inhibition, actives largely listed as inhibitors | AID 493014, 2011 | hit rate 0.05% among 340,000 | ABC-DLBCL IkBa-CBG/CBR reporter, luminescence ratio, 4 h; active = well fitted inhibition curve with a large enough effect in the signal ratio, with a control signal flat, not every such curve was filed as active; inconclusive = small, poorly fitted or top-dose-only effect, or effect the other way, or a change in a side signal; the % refers to the signal ratio;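 also: potency is read from the fitted curve at half-maximal effect; plate controls were basal doxycycline-induced cells for no effect and cells given 10 µM MG132 for full effect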
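TMD8 ABC-DLBCL cells carrying doxycycline-inducible green luciferase fused to IkappaBalpha plus unfused red luciferase were exposed to compounds (up to 46 uM) for 4 hrs at 37C. Activity came from the overlap-corrected green/red luminescence ratio.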
SW480 rerep = A quantitative high throughput screen for small molecules that induce DNA re-replication in SW480 colon adenocarcinoma cells. SW480 DNA re-replication, Hoechst DNA content imaging, 48 h. Potency, µM (highest dose often 46.1 µM), for the others: top-dose re-replication activation, hits mostly activators. hit rate 1.8% among 340,000; also: potency is read from the fitted curve at half-maximal effect; % of control where 0% means no effect; nearly all actives have a fitted effect of over 55% in size
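Cells (250 per well) received 23 nL compound or DMSO by pin tool and were kept 48 hr at 37 C, 5% CO2. Nuclei were then stained with Hoechst for 40 min and scanned for DNA content.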
DT40 TDP1 no CPT = qHTS for Inhibitors of human tyrosyl-DNA phosphodiesterase 1 (TDP1): qHTS in cells in absence of CPT; Potency, µM (doses to about 46.2 µM), for inactives: at the top dose activity change, negative = growth inhibition, hits mostly inhibitors; AID 686978, 2013; DT40 Tdp1-/- hTDP1 cells, no CPT, ATP luminescence, 48 h; hit rate 15% among 420,000; also: potency is read from the fitted curve at half-maximal effect; % is scaled to controls: 0 for no effect and ±100 for the full control effect; nearly all actives have a fitted effect of over 55% in size
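Luminescent ATP content (CellTiter-Glo) served as the growth readout. Knockout chicken DT40 cells expressing human TDP1 were exposed to compounds without camptothecin for a minimum 48 hr at 37 °C.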
MCF10A rerep = A quantitative high throughput screen for small molecules that induce DNA re-replication in MCF 10a normal breast cells. MCF 10A DNA re-replication, Hoechst nuclear intensity, 48 h. Potency, µM (titrated, usually from 46.1 µM), for inactives: at the highest dose activity, positive = re-replication, actives largely listed as activators. hit rate 2.9% among 350,000. AID 624296, 2012; also: potency is read from the fitted curve at half-maximal effect; % of control where 0% means no effect; nearly all actives have a fitted effect of over 50% in size
TDP1 cell CPT = qHTS for Inhibitors of human tyrosyl-DNA phosphodiesterase 1 (TDP1): qHTS in cells in presence of CPT; chicken DT40 Tdp1-/-;hTDP1 cells + 20 nM CPT, ATP luminescence, 48 h; Potency, µM (titrated, usually from 46.2 µM), for inactives: at the highest dose activity change, negative = growth inhibition, most hits filed as inhibitors; hit rate 12% among 420,000; also: potency is read from the fitted curve at half-maximal effect; % is scaled to controls: 0 for no effect and ±100 for the full control effect; nearly all actives have a fitted effect of over 55% in size
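Cell growth measured by CellTiter-Glo luminescence after a minimum 48 h, 37 C compound exposure with 20 nM CPT in Tdp1-knockout DT40 cells stably expressing hTDP1, seeded 400/well; qHTS titration format.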
IL1B secr inh = qHTS for Inhibitors of Inflammasome Signaling: IL-1-beta AlphaLISA Primary Screen; activity change, % at 57.5 µM; hit rate 4.7% among 360,000; AID 743279, 2014; THP-1 LPS/ATP IL-1B secretion, AlphaLISA, 16 h; hits give low values; in the data active = activity change below about -50%; inconclusive = mostly about -30% to -49%; also: % is scaled to controls: 0 for no effect and ±100 for the full control effect
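THP-1 cells pretreated 1 hr with compounds (up to 57.5 uM final), then stimulated with LPS (250 ng/mL final) plus ATP (1.25 mM final); secreted IL-1B measured by AlphaLISA after 16 hr, decreased signal indicating inhibition.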
Starred values were filed as active, the others as inactive; ? = inconclusive; / = no result shown; [ ] = remark or other dose. Unless noted, calls follow the shape of the dose curve; as a rule, active = well fitted curve in the direction sought with a large enough effect; inconclusive = small, poorly fitted or top-dose-only effect, or another doubt; inactive = no such curve, though single readings can be large; an effect the other way counts as inactive or inconclusive.

SMILES	Chronic BCR inh	SW480 rerep	DT40 TDP1 no CPT	MCF10A rerep	TDP1 cell CPT	IL1B secr inh
O=C(CSc1nc(=O)n(Cc2ccco2)c2c1CCC2)NCc1ccccc1	-28%	/	-26%	/	-24%	/
C/C(=N\Nc1ccc(S(=O)(=O)N2CCCCC2)cn1)c1cccc(Br)c1	?	?	3.3µM*	12%	?	-17
COc1ccc(-c2nc(CSc3nncn4c3cc3sccc34)c(C)o2)cc1OC	/	/	2.6µM*	/	1.8µM*	/
Cc1ccc(Nc2nc(NCc3cccs3)nc3ccsc23)c(C)c1	/	/	9.2µM*	/	23µM*	-51*
Cc1cccc(C2=NN(c3ccc(Br)cc3)[C@@H](C(=O)N3CCOC3=O)[C@@H]2c2ccccc2)c1	9%	?	?	1.5µM*	?	-8
CCn1cc(S(=O)(=O)NCCc2ccc(OC)c(OC)c2)cn1	1%	3%	1%	-24%	7%	-18
O=C(Cc1ccccc1)Nc1cc([N+](=O)[O-])ccc1N1CCOCC1	7%	-4%	-12%	-1%	-20%	-16
CCOC(=O)NC(=O)C(/C=N/c1sccc1C(=O)OC)=C(\C)O	-3%	?	-44%	?	?	-24
O=C(c1cccs1)N1CCN(Cc2cccc([N+](=O)[O-])c2)CC1	-7%	0%	-28%	-16%	11%	-53*
COc1ccc2sc(N(Cc3cccnc3)C(=O)c3cccs3)nc2c1	-28%	/	18µM*	/	21µM*	/
CN(c1ccc(OCC(=O)NCCc2ccccc2)cc1)S(=O)(=O)c1ccc(Cl)cc1	0%	2%	?	15%	?	-6
CCOc1ccc(C2CC(c3cccc(Cl)c3)n3nc(N)nc3N2)cc1 (configuration not stated)	-9%	-11%	16µM*	-5%	7.3µM*	-23
CCOc1cc(NC(=S)NCC2CCCO2)c(OCC)cc1NC(=O)c1ccccc1C (configuration not stated)	9%	13%	?	-179%[0.0737 µM]	29µM*	17
O=C(Nc1ccc(C2=CN(Cc3ccccc3)CCC2=O)cc1)OCc1ccccc1	-1%	0%	-10%	-3%	-3%	2
COc1cc(/C=C/C(=O)c2ccc(C)c([N+](=O)[O-])c2)cc(OC)c1O	?	/	15µM*	9.2µM*	16µM*	?
N#CC1=C(N)N2C(=C(C#N)C1c1cccc(Br)c1)Nc1ccccc12 (configuration not stated)	?	15µM*	3.3µM*	21µM*	3.7µM*	-119*
CCn1c(=O)c(C(=O)CN(C)Cc2cccc(OC)c2OC)c(N)n(Cc2ccccc2)c1=O	?	30%	15µM*	-2%	?	24
O=C(COC(=O)CC1CCCC1)Nc1ccc(Cl)cc1	-7%	-366%	2%	0%	-8%	-8
Cc1cc(C)cc(-n2c(SCC(=O)Nc3cccc(F)c3)nc3c([nH]c4ccccc43)c2=O)c1	/	/	?	/	-28%	/
CN(C)C(CNC(=O)CNC(=O)c1ccc2ccccc2c1)c1ccccc1 (configuration not stated)	3%	-4%	-7%	1%	6%	-13
C/C(=N\NC(=O)c1ccncc1)c1cc2ccccc2o1	-6%	3%	0%	-4%	30%	-17
